Compound activity (PubChem BioAssay)
Shown are actives, neighbours in structure and some others; about 7.3% of the full set was active somewhere.
FLuc counter: qHTS profiling assay for firefly luciferase inhibitor/activator using purifed enzyme and Km concentrations of substrates (counterscreen for miR-21 project) | purified FLuc, Km substrates, luminescence inhibition | Potency, µM (doses to about 57.5 µM), most hits filed as inhibitors | hit rate 6.9% among 360,000 | AID 588342, 2011; note: nearly all actives have a fitted effect of over 55% in size
Target sequence (P08659 whole entry, looked up): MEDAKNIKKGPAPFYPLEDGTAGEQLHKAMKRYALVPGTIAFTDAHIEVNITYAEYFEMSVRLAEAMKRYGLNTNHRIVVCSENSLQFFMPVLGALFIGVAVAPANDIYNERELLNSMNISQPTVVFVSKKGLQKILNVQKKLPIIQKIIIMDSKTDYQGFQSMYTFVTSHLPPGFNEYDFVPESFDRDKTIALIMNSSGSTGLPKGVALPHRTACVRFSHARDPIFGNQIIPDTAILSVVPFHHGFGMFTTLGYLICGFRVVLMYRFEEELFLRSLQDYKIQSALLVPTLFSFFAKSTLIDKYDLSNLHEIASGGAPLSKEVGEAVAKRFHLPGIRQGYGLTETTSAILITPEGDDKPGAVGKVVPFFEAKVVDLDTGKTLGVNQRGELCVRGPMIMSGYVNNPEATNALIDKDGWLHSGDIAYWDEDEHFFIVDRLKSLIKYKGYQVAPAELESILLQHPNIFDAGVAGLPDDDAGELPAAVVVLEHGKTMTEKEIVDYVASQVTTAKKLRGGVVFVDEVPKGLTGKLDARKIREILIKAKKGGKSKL
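Purified P. pyralis luciferase (10nM final) with 10uM D-luciferin and 10uM ATP (Km levels) in 50mM Tris acetate pH 7.5, 10mM Mg acetate, 0.01% Tween-20, 0.05% BSA; qHTS 6-point titration, ~60 µM downward; luminescence read.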
ELG1 genotox: qHTS screen for small molecules that induce genotoxicity in human embryonic kidney (HEK293T) cells expressing luciferase-tagged ELG1; HEK293T ELG1-luciferase reporter, luminescence, 16 h; Potency, µM (titrated, usually from 46 µM), most hits filed as activators; AID 504466, 2011; hit rate 1.3% among 330,000; note: nearly all actives have a fitted effect of over 60% in size
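DMSO vehicle served as control against compound-treated ELG1-luciferase HEK293T cells; exposure lasted 16 hr at 37 °C and 5% CO2, followed by ONE-Glo luminescence detection after 30 min.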
SMN2 splice up: qHTS Assay for Enhancers of SMN2 Splice Variant Expression; HEK293 SMN2-luciferase splicing reporter, luminescence, 30-36 h; hit rate 2.8% among 210,000; Potency, µM (highest dose often 46.1 µM), usual class: activators; AID 1458, 2008; note: nearly all actives have a fitted effect of over 55% in size
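qHTS luciferase splicing reporter: luminescence rises when SMN2 exon 7 is included in transfected HEK293 cells. Compound exposure lasted 30-36 h at 37C, with 4.5 mM final sodium butyrate as control, followed by a ONE-Glo read.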
NPC1 prom act: qHTS Assay for NPC1 Promoter Activators | hit rate 2.4% among 320,000 | Huh7 NPC1 promoter luciferase reporter, 24 h | Potency, µM (series often up to 9.22 µM), actives largely listed as activators; note: nearly all actives have a fitted effect of over 60% in size
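Stably transfected Huh7 (NPC1 promoter→luciferase), 1500 cells/well in Opti-MEM + 10% FBS, 2 h settle, then compound 24 h at 37 °C. Luminescence after 10 min with Amplite reagent.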
uPA generation: qHTS for Inhibitors of Cell Surface uPA Generation. cell surface uPA generation assay, qHTS. Potency, µM (doses to about 38.3 µM), usual class: inhibitors. hit rate 0.31% among 330,000; active = well fitted inhibition curve with a large enough effect; inconclusive = small, poorly fitted or top-dose-only effect; inactive = no such curve, though single readings can be large or run the other way; tested in mouse RAW 264.7 cells; note: nearly all actives have a fitted effect of over 55% in size
Rab9 promoter act: qHTS Assay for Rab9 Promoter Activators; AID 485297, 2010; Huh7 Rab9 promoter-luciferase reporter, luminescence, 24 h; Potency, µM (titrated, usually from 9.22 µM), usual class: activators; hit rate 2.8% among 320,000; note: nearly all actives have a fitted effect of over 60% in size
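Quantitative HTS format; Huh7 Rab9-luciferase reporter cells (1500/well) receive compound 2 h post-plating, incubate 24 h at 37 °C, then get luciferase reagent for 10 min before luminescence reading.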
Large screens that a line does not name were inactive. Unless noted, calls come from the whole dose curve; as a rule, active = well fitted curve in the direction sought with a large enough effect; inconclusive = small, poorly fitted or top-dose-only effect, or another doubt; inactive = no such curve, though single readings can be large; an effect the other way counts as inactive or inconclusive.

COc1cccc(/C=N/n2c(=O)[nH]c3ccccc32)c1OC	FLuc counter 9.53µM, SMN2 splice up inconclusive
COc1ccc(NC(=O)c2c(NC(=O)COc3ccc(Cl)cc3)sc3c2CCCCC3)cc1	none (no result: ELG1 genotox, NPC1 prom act, uPA generation, Rab9 promoter act)
O=C(c1ccc(Br)cc1)N1CCN(CCc2ccncc2)CC1	none (no result: ELG1 genotox, SMN2 splice up, NPC1 prom act, uPA generation, Rab9 promoter act)
COc1ccc(C(=O)N2CCC(c3c[nH]c4ccccc34)(c3c[nH]c4ccccc34)CC2)cc1	none (no result: ELG1 genotox, NPC1 prom act, uPA generation, Rab9 promoter act)
Cc1ccc2nc(-c3ccc(N4C(=O)CC(N5CCCC(C)C5)C4=O)cc3)sc2c1 (configuration not stated)	FLuc counter 15µM (no result: ELG1 genotox, NPC1 prom act, uPA generation, Rab9 promoter act)
COc1ccccc1CNC(=O)c1cc2cc3ccc(Cl)cc3nc2o1	none (no result: ELG1 genotox, NPC1 prom act, uPA generation, Rab9 promoter act)
CC1CCc2sc(NC(=O)c3ccc(N4C(=O)CCC4=O)cc3)c(C(N)=O)c2C1 (configuration not stated)	FLuc counter inconclusive (no result: SMN2 splice up)
c1cncc(-c2cc(-c3cc(-c4cccnc4)n[nH]3)[nH]n2)c1	none (no result: FLuc counter, ELG1 genotox, NPC1 prom act, uPA generation, Rab9 promoter act)
Cc1ccccc1CNC(=O)C1=Cc2ccccc2OC1	none (no result: ELG1 genotox, SMN2 splice up, NPC1 prom act, uPA generation, Rab9 promoter act)
CN(C)S(=O)(=O)c1cccc(NC(=O)c2ccc(N3CCCC3=O)cc2)c1	none (no result: FLuc counter, SMN2 splice up, NPC1 prom act, Rab9 promoter act)
Cc1ccc(-c2nnc(CCC(=O)N(C)Cc3nccs3)o2)s1	none (no result: SMN2 splice up)
C/C(=C\C(=O)c1ccccc1)Nc1ccc(O)cc1	FLuc counter 4.8µM, ELG1 genotox 6.5µM, NPC1 prom act 2.5µM, Rab9 promoter act 3.5µM (no result: SMN2 splice up)
CCCCCn1c(=O)[nH]c2cc(C(=O)NCc3ccc(C)cc3)ccc2c1=O	SMN2 splice up inconclusive (no result: ELG1 genotox, NPC1 prom act, uPA generation, Rab9 promoter act)
O=c1c2ccccc2c(/C=N/c2n[nH]c(CCCO)n2)c(O)n1-c1ccccc1Cl	FLuc counter 16.9µM
CCN(c1ccc(NC(=O)c2ccc(N3CCCC3=O)cc2)cc1)C(C)C	FLuc counter inconclusive, ELG1 genotox 6.51µM (no result: SMN2 splice up)
O=c1c2ccccc2oc2ccc(Oc3ccccc3)cc12	FLuc counter 4.3µM, ELG1 genotox inconclusive, NPC1 prom act 2.8µM, Rab9 promoter act 1.8µM (no result: SMN2 splice up)
CSc1nc(-c2ccc(N(C)C)cc2)c(C#N)c(=O)n1C	FLuc counter 12µM, ELG1 genotox inconclusive, NPC1 prom act inconclusive, Rab9 promoter act inconclusive (no result: SMN2 splice up)
COc1ccc(C(=O)O/N=C(\C)c2nccs2)cc1	FLuc counter 0.48µM (no result: SMN2 splice up)
O=C(Nc1ccc(Br)cc1)c1cnc[nH]1	FLuc counter 24µM, ELG1 genotox inconclusive, NPC1 prom act inconclusive, Rab9 promoter act 3.5µM (no result: SMN2 splice up)
Cc1cc(NC(=O)CSc2ccc3c(c2)OCCO3)no1	none
O=C(Nc1cccc(F)c1)NC1CCCCC1	FLuc counter 24µM, ELG1 genotox inconclusive, SMN2 splice up 18µM, NPC1 prom act inconclusive, Rab9 promoter act inconclusive (no result: uPA generation)
CC1(OC(=O)c2cnc3ccccc3n2)C(=O)C=C2C=C(c3ccsc3)OC=C2C1=O (configuration not stated)	none (no result: FLuc counter, ELG1 genotox, NPC1 prom act, uPA generation, Rab9 promoter act)
C=CCn1c(C)cc(C(=O)COC(=O)c2ccc3c(c2)NC(=O)CS3)c1C	FLuc counter 16.9µM
Cc1cc(N2CCOCC2)n2ncc(-c3ccc(Cl)cc3)c2n1	FLuc counter 0.6µM, ELG1 genotox inconclusive, NPC1 prom act 2.2µM, Rab9 promoter act 0.63µM (no result: SMN2 splice up)
CCOC(=O)c1ccc(NC(=S)NNC(=O)c2cc(-c3cccnc3)nc3ccccc23)cc1	FLuc counter 21.3µM (no result: SMN2 splice up)
O=C(O)c1ccc(NC(=O)c2cn(-c3ccccc3)nc2-c2ccc(F)cc2)cc1	FLuc counter 2.7µM, Rab9 promoter act inconclusive (no result: SMN2 splice up)
O=C(Nc1ccc(F)cc1)N1CCc2ccccc2C1	FLuc counter 24µM, ELG1 genotox inconclusive, NPC1 prom act 4µM, Rab9 promoter act inconclusive (no result: SMN2 splice up)
Cc1cccc(NC(=S)NNC(=O)c2ccccc2OC(F)F)c1	SMN2 splice up inconclusive
O=C1CCC/C1=C/Nc1ccc2c(c1)OCO2	FLuc counter 16.9µM, SMN2 splice up inconclusive, Rab9 promoter act inconclusive
CCOC(=O)c1c(NC(=O)c2ccccc2Cl)sc2c1CCCC2	none (no result: ELG1 genotox, SMN2 splice up, NPC1 prom act, uPA generation, Rab9 promoter act)
Cc1ccccc1-c1cnn(-c2cccc([N+](=O)[O-])c2)c1N	none
